From PubChem BioAssay (NCATS) come the findings set out here.

SMILES strings stand for the structures. Values without a mark were called inactive. Inconclusive results are not listed. Calls of active or inactive are those of the source. Unless noted, calls come from the whole dose curve; as a rule, active = well fitted curve in either direction with a large enough effect (not every such curve was filed as active); inconclusive = small, poorly fitted or top-dose-only effect, or another doubt; inactive = flat fitted curve, though single readings scatter. Where only a bound is given, the exact number is not on record here.

Experiment [1] deals with Lysosomal acid glucosylceramidase (Homo sapiens) (UniProt P04062). The experiment can be described thus: Glucocerebrosidase-p2 (AID 348; in the data active = potency below about 10 µM; note: potency is the fitted concentration of half-maximal effect). The following applies: purified GBA, blue fluorogenic substrate, 40 min. In outline: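 Compounds titrated from 0.6 nM upwards against 0.2 nM enzyme in pH 5.9 citric acid/KH2PO4, taurocholate, tween-20; blue fluorogenic substrate 80 uM, 40 min room temperature, stopped and read Ex 365/Em 440 for AC50.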
Lysosomal acid glucosylceramidase (Homo sapiens), sequence (P04062 whole entry, looked up): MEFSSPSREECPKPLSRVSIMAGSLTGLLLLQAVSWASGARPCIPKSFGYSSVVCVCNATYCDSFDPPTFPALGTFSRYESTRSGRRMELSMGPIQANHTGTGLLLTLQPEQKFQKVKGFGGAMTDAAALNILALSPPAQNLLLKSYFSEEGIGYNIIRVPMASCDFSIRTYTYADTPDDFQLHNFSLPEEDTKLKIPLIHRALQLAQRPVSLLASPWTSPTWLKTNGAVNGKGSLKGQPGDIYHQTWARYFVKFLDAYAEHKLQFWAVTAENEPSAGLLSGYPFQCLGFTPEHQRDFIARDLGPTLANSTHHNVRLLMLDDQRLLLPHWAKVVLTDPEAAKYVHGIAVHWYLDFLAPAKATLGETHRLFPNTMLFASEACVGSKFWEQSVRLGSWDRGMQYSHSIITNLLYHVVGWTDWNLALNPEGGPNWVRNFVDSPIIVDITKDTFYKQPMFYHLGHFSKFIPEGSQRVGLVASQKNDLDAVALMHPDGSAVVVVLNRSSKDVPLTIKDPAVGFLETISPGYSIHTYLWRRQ

Experiment [2] is described as follows: AP1 Signaling Pathway (AID 357).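 Note: ME-180 reporter cells stimulated with EGF at its EC50 level; % is set by controls: 0 for no effect and ±100 for the full control effect.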 The following applies: ME-180 AP-1-bla reporter, EGF-induced, beta-lactamase ratio, 5 h; at 7.69 µM (top of the series) unless noted. In outline: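 In this screen, ME-180 cells in Opti-MEM with 0.5% dialyzed FBS received EC50 EGF and compound titrations for 5 h. AP-1 reporter beta-lactamase was detected via CCF4 ratio, giving AC50 for positive and negative modulators.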

The nature of experiment [3]: NFAT Signaling Pathway (AID 444).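 Note: carbachol stimulus at about its EC50 of 1 µM final; % is set by controls: 0 for no effect and ±100 for the full control effect.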 The settings on record: Jurkat NFAT-bla M1, carbachol, beta-lactamase ratio, 5 h; at 7.69 µM (top of the series) unless noted. In outline:
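Jurkat cells carrying an NFAT-driven β-lactamase reporter and co-transfected muscarinic M1 receptor were treated with compound plus carbachol (1 uM final, an EC50 level) for 5 h at 37 °C. CCF4 loading followed for 1 h at RT; 460/530 nm ratio gave %activity.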

A short description of experiment [4]: Stat Signaling Pathway (AID 446).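 Note: ME-180 cervical cancer cells given 40 pM IL-6 alongside compound; SIE-controlled beta-lactamase reporter measured as 460/530 nm FRET emission ratio; % is set by controls: 0 for no effect and ±100 for the full control effect.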 The following applies: ME-180 SIE beta-lactamase reporter, IL-6 stimulated, 5 h; at 7.69 µM (top of the series) unless noted. The essentials:
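ME-180 SIE-bla cells; overnight plating; cpd + IL-6 40 pM, 5 h, 37 C; LiveBLAzer 2.5 h RT; 460/530 nm emission ratio. Normalized to 300 pM IL-6 and 125 nM JAK inhibitor controls.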

Experiment [5] addresses Glucocorticoid receptor (Homo sapiens) (UniProt P04150). The experiment in a line: GR-GFP Redistribution (AID 450;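 active = compounds whose dose series gives a full or clear partial fitted curve of increased nuclear translocation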; note: potency is the fitted concentration of half-maximal effect). The following applies: U2OS GR-GFP nuclear translocation, laser cytometry, 2 h.
For experiment [6] the target is unchanged. The experiment can be described thus: GR-EFC Redistribution (AID 451; calls by dose curve; note: potency is the fitted concentration of half-maximal effect). The following applies: CHO-K1 GR-EFC translocation, beta-gal luminescence, 2 h. The essentials: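 CHO-K1 cells stably expressing nuclear-localized β-gal enzyme acceptor and GR fused C-terminally to the enzyme donor fragment; ligand-driven nuclear translocation restores β-gal by complementation. Compounds titrated up to 46 uM final, 2 h at 37 °C; luminescence read.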

For experiment [7], the target named is Mitogen-activated protein kinase 10 (Mus musculus) (UniProt Q61831). The experiment in a line: JNK3 AlphaScreen Assay (AID 530).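 Note: kinase came from lysate of stimulated human HepG2 cells; signal reports phosphorylation of biotinylated GST-cJun 1-79 at Ser73 with 10 µM ATP; % is set by controls: 0 for no effect and ±100 for the full control effect.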 The following applies: JNK3 lysate, c-Jun phosphorylation; series mostly up to 11.4 µM. The essentials:
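JNK3 came from HepG2 lysates pre-activated with IL-1beta and TNF-alpha and phosphorylated biotinylated GST-cJun (1-79) at 10 uM ATP, pH 7.6, room temperature. Compounds were titrated. AlphaScreen signal used anti-phospho-cJun (Ser73) antibody.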
For orientation: Alpha assays give light when donor and acceptor beads are brought close together.

The target of experiment [8] is 3',5'-cyclic-AMP phosphodiesterase 4B (Homo sapiens) (UniProt Q07343). The experiment in a line: qHTS Assay for Inhibitors of PDE-IV (AID 607; active = well fitted activation curve with a large enough effect in the main read-out, with a control signal flat, not every such curve was filed as active; note: % of control where 0% means no effect). The settings on record: HEK293 ACTOne CNG channel cells, membrane potential fluorescence; series mostly up to 22.9 µM. The essentials:
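ACTOne HEK293 cells carry a modified cAMP-gated CNG channel and express endogenous PDE4; plated 1000 cells/well, compounds up to 22.9 uM final. Membrane-potential dye fluorescence (ex 535/em 590) was read; parental cells received 10 uM forskolin + 100 uM RO 20-1724.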
(In qHTS, concentration-response curves come from the screen itself.)

Experiment [9] addresses Cytochrome P450 2D6 (Homo sapiens) (UniProt P10635). The experiment in a line: qHTS Assay for Inhibitors and Substrates of Cytochrome P450 2D6 (AID 891; active = well fitted curve in the direction sought with a large enough effect; an effect the other way counts as inactive or inconclusive; note: potency is the fitted concentration of half-maximal effect; nearly all actives have a fitted effect of over 60% in size). The following applies: recombinant CYP2D6, luciferin-ME EGE luminescence; series mostly up to 11.4 µM. The essentials: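 Human CYP2D6 (5 nM) with 30 uM Luciferin-ME EGE (at Km) in 100 mM KPO4, compound preincubated 10 min, then NADPH regeneration system for 60 min at room temperature. Luciferin read by luminescence; normalized to 1.43 uM quinidine.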

Experiment [10] addresses Cytochrome P450 2C19 (Homo sapiens) (UniProt P33261). The experiment in a line: qHTS Assay for Inhibitors and Substrates of Cytochrome P450 2C19 (AID 899; active = well fitted curve in the direction sought with a large enough effect; an effect the other way counts as inactive or inconclusive; note: nearly all actives have a fitted effect of over 60% in size; note: potency is the fitted concentration of half-maximal effect). The following applies: recombinant CYP2C19, luciferin-H EGE luminescence; series mostly up to 11.4 µM. The essentials: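 In 50mM KPO4, the reaction held 5nM enzyme and KM-level (10uM) Luciferin-H EGE; it ran 60 min at 37C after NADPH regeneration and a 10 min compound preincubation. Luminescence values were scaled to 57uM ketoconazole as complete inhibition.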

Experiment [11] concerns the target Cytochrome P450 3A4 (Homo sapiens) (UniProt P08684). The experiment can be described thus: qHTS Assay for Activators of Cytochrome P450 3A4 (AID 885; active = well fitted curve in the direction sought with a large enough effect; an effect the other way counts as inactive or inconclusive; note: nearly all actives have a fitted effect of over 65% in size). The settings on record: recombinant CYP3A4, Luciferin-PPXE luminescence, 60 min; series mostly up to 11.4 µM. In outline:
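20nM CYP3A4 + 25uM Luciferin-PPXE (=KM), 200mM KPO4; cpd 10 min RT; NADPH regen, 60 min RT; stop w/ detection buffer, 20 min; luminescence. Normalized to 57 uM ketoconazole.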

A short description of experiment [12]: qHTS Assay for Identification of Small Molecule Agonists for Hypoxia Response Element Signaling Pathway (AID 914; active = well fitted activation curve with a large enough effect in the signal ratio, with a control signal flat, not every such curve was filed as active; the % refers to the signal ratio; note: % of control where 0% means no effect). The settings on record: ME-180 (cervical carcinoma) HRE-bla reporter, beta-lactamase ratio, CoCl2, 17 h; activation: hits give high values. In outline:
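Positive modulation of EC50 CoCl2-induced hypoxia response element signaling is measured in ME-180 cells with a beta-lactamase reporter. Compounds are titrated, incubation runs 17 hours, and %Activity derives from the blue/green ratio.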

In experiment [13] the target is Cytochrome P450 3A4 (Homo sapiens) (UniProt P08684). The experiment in a line: qHTS Assay for Inhibitors and Substrates of Cytochrome P450 3A4 (AID 884; active = well fitted curve in the direction sought with a large enough effect; an effect the other way counts as inactive or inconclusive; note: % is set by controls: 0 for no effect and ±100 for the full control effect; nearly all actives have a fitted effect of over 50% in size). The settings on record: recombinant CYP3A4, Luciferin-PPXE luminescence; series mostly up to 57.1 µM. The essentials: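 20 nM human CYP3A4 with 25 uM Luciferin-PPXE (at KM) in 200 mM KPO4, preincubated 10 min with compound; NADPH regeneration started a 60 min RT reaction. Luciferin detected by luminescence, normalized to 57 uM ketoconazole as full inhibition.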
Cytochrome P450 3A4 (Homo sapiens), sequence (P08684 whole entry, looked up): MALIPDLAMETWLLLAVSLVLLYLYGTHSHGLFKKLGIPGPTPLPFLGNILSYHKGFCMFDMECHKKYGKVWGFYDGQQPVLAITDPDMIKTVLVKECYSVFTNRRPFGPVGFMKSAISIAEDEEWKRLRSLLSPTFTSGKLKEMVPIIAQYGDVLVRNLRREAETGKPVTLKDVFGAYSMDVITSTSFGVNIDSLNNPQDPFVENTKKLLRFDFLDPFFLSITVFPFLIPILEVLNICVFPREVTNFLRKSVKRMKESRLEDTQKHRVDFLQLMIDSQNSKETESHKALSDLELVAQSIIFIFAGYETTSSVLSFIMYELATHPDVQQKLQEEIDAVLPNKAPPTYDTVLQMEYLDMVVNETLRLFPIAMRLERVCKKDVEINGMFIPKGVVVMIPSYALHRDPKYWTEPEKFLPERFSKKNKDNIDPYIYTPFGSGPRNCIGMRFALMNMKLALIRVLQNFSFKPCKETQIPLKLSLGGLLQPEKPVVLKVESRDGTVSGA

In experiment [14] the target is Cytochrome P450 2C9 (Homo sapiens) (UniProt P11712). The experiment can be described thus: qHTS Assay for Inhibitors and Substrates of Cytochrome P450 2C9 (AID 883; active = well fitted curve in the direction sought with a large enough effect; an effect the other way counts as inactive or inconclusive; note: potency is the fitted concentration of half-maximal effect; nearly all actives have a fitted effect of over 60% in size). The settings on record: recombinant CYP2C9, luciferin-H luminescence, 60 min; series mostly up to 11.4 µM. The essentials:
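CYP2C9 deoxyluciferin hydroxylation, 37C, 60 min with NADPH regeneration; 10nM enzyme, 100uM Luciferin-H (KM). Glo detection reagent stopped reaction; luminescence normalized to sulphaphenazole (57uM) full inhibition.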

Glucocorticoid receptor (Homo sapiens), sequence (P04150 whole entry, looked up, the tested form may be a part): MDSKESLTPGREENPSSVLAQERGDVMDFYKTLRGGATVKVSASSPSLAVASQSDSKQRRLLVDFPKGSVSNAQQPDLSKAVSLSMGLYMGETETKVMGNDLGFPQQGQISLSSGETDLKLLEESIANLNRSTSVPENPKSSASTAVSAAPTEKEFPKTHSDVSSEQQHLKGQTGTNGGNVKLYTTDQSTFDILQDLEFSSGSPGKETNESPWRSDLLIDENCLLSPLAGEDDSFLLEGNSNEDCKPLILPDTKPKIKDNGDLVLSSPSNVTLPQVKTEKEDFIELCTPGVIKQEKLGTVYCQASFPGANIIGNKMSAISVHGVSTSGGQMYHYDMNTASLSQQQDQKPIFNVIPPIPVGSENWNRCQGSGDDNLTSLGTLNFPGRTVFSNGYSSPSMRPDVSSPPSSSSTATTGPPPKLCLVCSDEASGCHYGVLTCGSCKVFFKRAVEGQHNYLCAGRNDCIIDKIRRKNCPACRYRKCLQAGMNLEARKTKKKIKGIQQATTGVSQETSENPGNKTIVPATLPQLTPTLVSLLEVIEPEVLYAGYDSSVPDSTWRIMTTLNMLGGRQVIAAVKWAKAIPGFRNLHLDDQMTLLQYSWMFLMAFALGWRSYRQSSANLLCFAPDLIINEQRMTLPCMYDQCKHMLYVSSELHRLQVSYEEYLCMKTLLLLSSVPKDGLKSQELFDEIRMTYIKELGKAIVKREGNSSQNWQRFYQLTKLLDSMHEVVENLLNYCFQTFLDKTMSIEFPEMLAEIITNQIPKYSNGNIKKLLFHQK
3',5'-cyclic-AMP phosphodiesterase 4B (Homo sapiens), sequence (Q07343 whole entry, looked up): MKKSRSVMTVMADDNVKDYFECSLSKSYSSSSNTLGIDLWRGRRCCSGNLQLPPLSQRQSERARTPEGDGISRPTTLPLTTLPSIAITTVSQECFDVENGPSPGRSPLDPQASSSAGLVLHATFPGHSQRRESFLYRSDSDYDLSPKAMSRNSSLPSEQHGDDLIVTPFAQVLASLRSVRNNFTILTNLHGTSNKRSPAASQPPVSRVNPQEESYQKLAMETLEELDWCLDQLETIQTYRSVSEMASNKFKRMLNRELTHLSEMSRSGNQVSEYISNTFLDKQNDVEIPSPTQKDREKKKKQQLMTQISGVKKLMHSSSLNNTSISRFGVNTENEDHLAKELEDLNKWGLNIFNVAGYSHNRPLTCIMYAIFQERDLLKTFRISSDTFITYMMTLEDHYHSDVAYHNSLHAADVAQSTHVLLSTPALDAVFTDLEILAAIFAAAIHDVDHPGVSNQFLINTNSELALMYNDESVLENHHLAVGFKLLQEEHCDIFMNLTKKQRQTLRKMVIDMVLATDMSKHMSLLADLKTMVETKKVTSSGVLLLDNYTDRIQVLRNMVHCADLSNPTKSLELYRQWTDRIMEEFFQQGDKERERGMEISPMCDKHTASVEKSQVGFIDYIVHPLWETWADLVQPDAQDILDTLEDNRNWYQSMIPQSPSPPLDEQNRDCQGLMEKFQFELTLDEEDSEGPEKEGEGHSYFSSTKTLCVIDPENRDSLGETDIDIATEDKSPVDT
Cytochrome P450 2C19 (Homo sapiens), sequence (P33261 whole entry, looked up): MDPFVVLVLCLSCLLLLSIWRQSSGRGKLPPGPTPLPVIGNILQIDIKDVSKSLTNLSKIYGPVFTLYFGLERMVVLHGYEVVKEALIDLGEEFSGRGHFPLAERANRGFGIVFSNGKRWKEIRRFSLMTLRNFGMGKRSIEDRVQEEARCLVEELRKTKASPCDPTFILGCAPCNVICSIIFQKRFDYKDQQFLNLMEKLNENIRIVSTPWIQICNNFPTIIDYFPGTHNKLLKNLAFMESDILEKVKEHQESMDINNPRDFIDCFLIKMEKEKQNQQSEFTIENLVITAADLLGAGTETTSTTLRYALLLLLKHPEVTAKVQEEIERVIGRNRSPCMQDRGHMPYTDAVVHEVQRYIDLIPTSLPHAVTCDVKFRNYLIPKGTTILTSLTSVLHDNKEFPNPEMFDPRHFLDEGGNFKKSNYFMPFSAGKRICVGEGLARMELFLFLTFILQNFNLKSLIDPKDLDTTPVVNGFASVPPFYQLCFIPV
Cytochrome P450 2C9 (Homo sapiens), sequence (P11712 whole entry, looked up): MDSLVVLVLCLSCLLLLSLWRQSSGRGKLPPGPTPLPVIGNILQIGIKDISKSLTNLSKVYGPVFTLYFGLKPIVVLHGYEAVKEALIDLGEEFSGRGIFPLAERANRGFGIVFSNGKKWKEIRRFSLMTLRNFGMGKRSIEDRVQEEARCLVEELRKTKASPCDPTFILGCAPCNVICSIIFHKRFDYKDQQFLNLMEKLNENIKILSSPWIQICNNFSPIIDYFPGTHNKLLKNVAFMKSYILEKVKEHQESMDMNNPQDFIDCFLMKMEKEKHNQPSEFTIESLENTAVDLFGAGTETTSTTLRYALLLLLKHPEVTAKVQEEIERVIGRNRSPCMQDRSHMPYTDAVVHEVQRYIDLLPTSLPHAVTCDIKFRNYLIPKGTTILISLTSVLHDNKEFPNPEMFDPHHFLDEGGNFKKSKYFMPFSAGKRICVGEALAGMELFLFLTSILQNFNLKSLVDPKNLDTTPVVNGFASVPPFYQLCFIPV
Cytochrome P450 2D6 (Homo sapiens), sequence (P10635 whole entry, looked up): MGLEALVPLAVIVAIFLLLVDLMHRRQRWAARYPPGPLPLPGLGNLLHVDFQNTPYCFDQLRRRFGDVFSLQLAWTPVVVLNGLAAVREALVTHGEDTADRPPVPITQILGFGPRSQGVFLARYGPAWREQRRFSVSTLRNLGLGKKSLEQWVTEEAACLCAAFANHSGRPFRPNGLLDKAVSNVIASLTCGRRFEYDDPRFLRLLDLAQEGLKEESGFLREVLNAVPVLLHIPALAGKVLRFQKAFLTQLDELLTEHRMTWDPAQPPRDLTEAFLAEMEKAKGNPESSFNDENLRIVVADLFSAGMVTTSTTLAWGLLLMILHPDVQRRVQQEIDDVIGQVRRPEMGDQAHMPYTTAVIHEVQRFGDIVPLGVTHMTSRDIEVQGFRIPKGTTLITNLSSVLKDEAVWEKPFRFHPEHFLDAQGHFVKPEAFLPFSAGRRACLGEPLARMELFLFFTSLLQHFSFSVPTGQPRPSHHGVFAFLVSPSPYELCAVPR

Turning to `COC(=O)CCCC(=O)O`, the Potency was greater than 11.4 µM in experiment [1], greater than 46 µM in experiment [5] and greater than 9.22 µM in experiment [6]. Further, the activity change, negative = inhibition in experiment [2] is 1.55%; in experiment [3], -3.39%. For the same compound, the activity, negative = inhibition in experiment [4] is -4.13%. For the same compound, the Potency result in experiment [7] and in experiment [8] was “inactive” throughout.

`Cc1ccc2nc(-c3ccc(NC(=O)c4ccc(N)cc4)c(S(=O)(=O)O)c3)sc2c1`: the Potency in [1] was greater than 11.4 µM; in [5], greater than 46 µM; in experiment [6], greater than 9.22 µM. Moreover, the figures for the activity change, negative = inhibition in experiment [2] and in [3] were -3.73% and 12.1%, respectively. The activity, negative = inhibition in experiment [4] was -11.4%. The Potency entry in [7] and in experiment [8] was “inactive” throughout.

As for `NC(=O)C[C@@H](N)c1nn[nH]n1`, the Potency is greater than 11.4 µM in experiment [1], greater than 46 µM in experiment [5] and greater than 9.22 µM in experiment [6]. Also, the activity change, negative = inhibition in experiment [2] was 9.01%; in [3], 14.8%. The activity, negative = inhibition in experiment [4] is 9.79%. The Potency entry in experiment [7] and in [8] was “inactive” each time.

Consider `c1ccc(CCN2CCN=C2Cc2ccccc2)cc1`, for which the Potency in experiment [1] was greater than 11.4 µM; in experiment [5], greater than 46 µM; in experiment [6], greater than 9.22 µM; in experiment [9], 126 nM (active). Moreover, the results for the activity change, negative = inhibition in experiment [2] and in experiment [3] were 6.53% and -21.9%, respectively. Moreover, the activity, negative = inhibition in experiment [4] was 14.6%. In addition, the Potency result in [7] and in experiment [8] was “inactive” throughout.

As to `N#C/C(=C(\O)C(=O)O)c1ccc(-c2cccc3ccccc23)cc1`, the Potency in [1] is greater than 11.4 µM; in [5] it was greater than 46 µM; in experiment [6], greater than 9.22 µM. The activity change, negative = inhibition was -3.67% in experiment [2] and 4.07% in experiment [3]. Also, the activity, negative = inhibition in experiment [4] is 3.75%. Further, the Potency result in experiment [7], in experiment [8] and in [10] was “inactive” throughout.

Turning to `S=C1SCN(C2CCCCCCCCCCC2)CN1C1CCCCCCCCCCC1`, the Potency was greater than 11.4 µM in experiment [1], greater than 46 µM in [5], greater than 9.22 µM in experiment [6] and 3.98 µM (active) in [10]. The activity change, negative = inhibition was -6.27% in [2] and 6.16% in [3]. Besides, the activity, negative = inhibition in experiment [4] was -6.56%. Further, the Potency result in experiment [7], in [8] and in experiment [11] was “inactive” throughout. The activation in [12] is 24.8%.

`O=c1c(-c2ccccc2)nc2cnc(Oc3ccccc3)nc2n1C1CC1`: the Potency in [1] is greater than 11.4 µM; in experiment [5], greater than 9.22 µM; in experiment [6] it was greater than 46 µM. Besides, the activity change, negative = inhibition was -26.4% in experiment [2] and 2.32% in experiment [3]. For the same compound, the activity, negative = inhibition in experiment [4] was -5.21%. In addition, the Potency entry in experiment [7], in experiment [8] and in [13] was “inactive” throughout.

Consider `O=S1(=O)CCN(c2ccccc2CC(c2c[nH]c3ccccc23)c2c[nH]c3ccccc23)CC1`, for which the Potency was greater than 11.4 µM in experiment [1]; greater than 46 µM in experiment [5]; greater than 9.22 µM in [6]; 3.16 µM (active) in experiment [14]; 3.16 µM (active) in experiment [10]. Further, the activity change, negative = inhibition in experiment [2] was -12.9%; in [3], -27.4%. Further, in experiment [4], the activity, negative = inhibition is -20.7%. The Potency entry in [7], in experiment [8] and in experiment [11] was “inactive” throughout.
